In the library only some 1.2% were active in any assay of this set; here they are far more common.
Avidin fluor: avidin bead compound fluorescence profile; 220,000 tested, 0.38% active; Avidin beads, compound fluorescence 488/530 nm, flow cytometry; stronger effect = higher value; fluorescence (KMESF) at 10 µM; in the data active = fluorescence above about 47
GSH fluor: compound fluoresces at 488/530 nm on GSH beads. 190,000 tested, 0.25% active. fluorescence (KMESF) at 10 µM. GSH beads flow cytometry, compound fluorescence 488/530 nm; stronger effect = higher value. AID 1776; in the data active = fluorescence above about 89;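 note: glutathione beads carrying GST-tagged Bcl family fusion proteins plus one bare bead set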
RGS7-Gao: human RGS7-Galphao interaction regulation | P09471 | Multiplexed bead flow cytometry, RGS7-Galphao binding; actives lie on both sides | binding response (% of control), % at 10 µM | 220,000 tested, 0.35% active | AID 1439; in the data active = binding response below about 49% or above about 150%; inconclusive = no clear call, values can overlap the other calls; inactive = in between;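 note: fluorescent Galphao held in activated GDP-AlF4 state binding bead-coupled RGS7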
Target sequence (P09471 whole entry, looked up): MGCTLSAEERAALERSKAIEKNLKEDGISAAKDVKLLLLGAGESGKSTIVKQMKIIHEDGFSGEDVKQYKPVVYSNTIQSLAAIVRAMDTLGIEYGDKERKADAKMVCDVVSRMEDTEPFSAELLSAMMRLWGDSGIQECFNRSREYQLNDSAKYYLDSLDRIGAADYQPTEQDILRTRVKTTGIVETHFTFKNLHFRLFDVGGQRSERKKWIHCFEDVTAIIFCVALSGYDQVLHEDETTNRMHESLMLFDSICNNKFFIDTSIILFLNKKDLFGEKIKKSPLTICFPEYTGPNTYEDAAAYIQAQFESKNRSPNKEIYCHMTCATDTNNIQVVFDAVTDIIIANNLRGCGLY
RGS8-Gao reg: regulators of human RGS8-Galphao interaction. P09471. multiplexed bead flow cytometry, RGS8-Galphao binding; actives lie on both sides. response (percent of control binding), % at 10 µM. 220,000 tested, 0.34% active. AID 1423; in the data active = response below about 60% or above about 140%; inactive = in between;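 note: Galphao activated as the GDP aluminium fluoride complex binding bead-coupled RGS8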
RGS4-Gao reg: human RGS4-Galphao interaction regulation; P09471; Multiplexed bead flow cytometry, RGS4-Galphao binding; actives lie on both sides; binding response (% of control), % at 10 µM; 220,000 tested, 0.33% active; AID 1415; in the data active = binding response below about 49% or above about 150%; inactive = in between;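 note: fluorescent Galphao activated with aluminum fluoride binding bead-coupled RGS4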
RGS16-Gao: modulates binding between human RGS16 and Galphao | O15492+P09471 | bead-based flow cytometry RGS16-Galphao binding, fluorescence; actives lie on both sides | binding response (% of control), % at 10 µM | 220,000 tested, 0.38% active | AID 1441; call rule not given here;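 note: Galphao activated by GDP with aluminum fluoride before binding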
Target sequence (O15492 whole entry, looked up): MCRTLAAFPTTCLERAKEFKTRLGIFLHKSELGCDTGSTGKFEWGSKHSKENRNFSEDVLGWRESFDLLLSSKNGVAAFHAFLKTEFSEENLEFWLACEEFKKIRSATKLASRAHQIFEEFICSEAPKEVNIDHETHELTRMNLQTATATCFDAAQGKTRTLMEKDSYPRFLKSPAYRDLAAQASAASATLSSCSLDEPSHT
Target sequence (P09471 whole entry, looked up): as the sequence (P09471 whole entry, looked up) above
Hits are given with their value; 0 = inactive; ? = inconclusive; - = no result shown.

SMILES	Avidin fluor	GSH fluor	RGS7-Gao	RGS8-Gao reg	RGS4-Gao reg	RGS16-Gao
COc1cc(OC)cc(C(=O)NC2=NCCS2)c1	0	0	0	0	0	0
CSc1nc2ccc(NS(=O)(=O)c3ccc4c(c3)OCCO4)cc2s1	0	262	0	0	0	0
Fc1ccc(NC(=S)N/N=C/c2ccc(F)c(F)c2)cc1	80	0	0	0	0	0
CCCOC(=O)c1c(NC(=O)C2CCCO2)sc(C(=O)OC)c1C (stereo not drawn)	0	0	0	0	0	0
O=C1CCc2cc(S(=O)(=O)NC(Cc3ccccc3)C(=O)NCCC3=CCCCC3)ccc2N1 (stereo not drawn)	54	0	0	0	0	0
CC(C)OP(=O)(c1ccc(N(C)C)cc1)C(O)c1ccccc1F (stereo not drawn)	0	103	0	0	0	0
Cc1ccc(S(=O)(=O)N(CC(=O)N2CCCCCC2)c2ccccc2)cc1	0	0	0	0	0	0
Cc1ccc(NC(=O)CSCC#N)cc1	0	0	0	0	0	0
O=C(C=C=Nc1ccccc1)C(=O)N=C=Cc1ccccc1	0	-	?	0	0	0
CN(Cc1ccccc1NS(=O)(=O)c1ccc2ccccc2c1)C1CCCCC1	0	0	0	0	0	0
CC(C)CCOc1ccc(C(=O)N2CCCC2C(=O)O)cc1 (stereo not drawn)	0	0	0	0	0	0
CN(CC(=O)N1CCN(c2ccccn2)CC1)S(=O)(=O)c1ccccc1	49	0	0	0	0	0
Cc1cc(C(=O)CSc2nnc(-c3ccccc3)n2Cc2ccc3c(c2)OCO3)c(C)n1C	0	0	0	0	0	0
Cn1c(=O)[nH]c(NC2CCCCC2)c(N=O)c1=O	0	0	0	0	0	0
CCOC(=O)c1sc(NC(=S)NC(=O)C2CCCC2)cc1C	49	0	0	0	0	0
CC(Nc1n[nH]c(=S)[nH]c1=O)C(=O)OCc1ccccc1 (stereo not drawn)	0	238	0	0	0	0
O=C(CCc1nc2ccccc2c(=O)[nH]1)NC1CCN(Cc2ccccc2)CC1	0	256	0	0	0	0
CCN(CC)CCNC(=O)c1ccccn1	0	0	0	0	0	0
COc1ccc(/C=C/C(=O)c2ccccc2)cc1COc1ccccc1F	90	0	0	0	0	0
CCCCOc1ccc(S(=O)(=O)Nc2ccc(NC(C)=O)cc2)cc1	0	129	0	0	0	0
CCOc1ccc(Cl)cc1S(=O)(=O)n1cnc2ccccc21	0	0	0	0	0	0
CCn1c(SCc2cccc(F)c2)nc2c(c1=O)SCC2	0	0	?	0	0	0
Cc1ccc(OCC(=O)N2CCc3ccccc32)cc1	0	0	0	0	0	0
Cc1ccc(S(=O)(=O)NC(=O)NCc2ccccn2)cc1	0	256	0	0	0	0
O=C(Cc1ccc(Cl)cc1)NNC(=S)NC(=O)c1cccnc1	0	0	0	0	0	0
SMILES	Avidin fluor	GSH fluor	RGS7-Gao	RGS8-Gao reg	RGS4-Gao reg	RGS16-Gao
Cc1ccc(-n2c3nc(=O)[nH]c(=O)c-3cc3cc([N+](=O)[O-])ccc32)cc1	55	0	0	0	0	0
Cc1sc2nc3c4ccccc4c(NCc4ccco4)nn3c(=O)c2c1C	65	0	0	0	0	0
Cc1ccc(Cl)cc1NC(=O)COC(=O)CC1CC2CCC1C2 (stereo not drawn)	0	262	0	0	0	0
CCOC(=O)c1c(C)[nH]c(C(=O)CSc2nnc(-c3ccncc3)n2CC)c1C	0	0	0	0	0	0
O=C(Cn1cncn1)N/N=C/c1cccc2ccccc12	0	0	0	0	0	0
CC(C)Cn1cnc2c(c(-c3ccccc3)c(-c3ccccc3)n2Cc2ccco2)c1=N	0	251	0	0	0	0
COc1ccc(NC(=O)CSc2nnc(CNC(=O)c3ccco3)o2)cc1	0	0	0	0	0	0
Cc1cc(C(=O)O)ccc1-c1ccc(/C=C2\NC(=O)N(Cc3ccc(F)cc3)C2=O)o1	0	-	?	0	0	0
CCN(CC)CCCNC(=O)CSc1nc2c(c(C(F)(F)F)n1)CCc1ccccc1-2	64	0	?	0	0	0
Cc1cc(=O)oc2cc(OCC(=O)N3CCOCC3)ccc12	0	122	0	0	0	0
CCCCSCCCNC(=O)Nc1ccc(CC)cc1	0	0	0	0	0	0
COc1ccccc1CN1CCNC(=O)C1CC(=O)NCc1cn(C)nc1C (stereo not drawn)	0	0	0	0	0	0
CC(C)CC(NC(=O)c1ccc(Cl)cc1)C(=O)OCC(=O)c1ccc2c(c1)NC(=O)CO2 (stereo not drawn)	0	239	0	0	0	0
CC(C)N(c1ccccc1)c1ccc(NC(=O)C2CCCO2)cc1 (stereo not drawn)	0	266	0	0	0	0
Cc1cnc(NC(=O)CSc2nnc(-c3cccs3)n2C)s1	0	269	0	0	0	0
Cc1sc2ncnc(Nc3ccccc3)c2c1C	92	0	0	0	0	0
O=C(NCc1ccco1)/C(=C/c1cccnc1)NC(=O)c1ccco1	0	0	14	12	21	1.6
CCOC(=O)C1CCCN(C(=O)c2ccccc2SCCOC)C1 (stereo not drawn)	102	0	0	0	0	0
Cc1cccc(OCC(=O)N2CCCc3ccccc32)c1	0	0	0	0	0	0
Cc1ccc(OCC(=O)N2CCCc3ccccc32)cc1	0	140	0	0	0	0
COc1ccc(C=O)cc1COc1ccccc1F	0	0	0	0	0	0
O=C(COc1ccc(Cl)cc1Cl)OCC(=O)N1CCCc2ccccc21	0	0	0	0	0	0
Cc1ccc(S(=O)(=O)Nc2nonc2C)cc1	0	0	31	34	38	0
N#CC(C(=O)Nc1ccc(Cl)c(Cl)c1)=C1Nc2ccccc2N1	50	0	0	0	0	0
CCN1CCN(C(=O)c2ccccc2N(Cc2ccccc2)S(=O)(=O)c2ccc(OC)cc2)CC1	0	-	?	0	0	0
SMILES	Avidin fluor	GSH fluor	RGS7-Gao	RGS8-Gao reg	RGS4-Gao reg	RGS16-Gao
O=C(CSc1nnc(CNC(=O)c2ccco2)o1)Nc1ccccc1	59	0	0	0	0	0
COCc1cc(CN2CCCC2)c(O)c2ncccc12	66	0	0	0	0	0
O=C(CC1C(=O)NCCN1C(=O)Nc1ccccc1)Nc1ccc2c(c1)OCCO2 (stereo not drawn)	60	0	0	0	0	0
O=C(CSc1nnc(-c2ccccc2)o1)NC1CCS(=O)(=O)C1 (stereo not drawn)	0	0	0	0	0	0
Cc1ccc(-c2cc(C(F)(F)F)c(C#N)c(=O)[nH]2)cc1	0	0	0	0	0	0
CC(Oc1ccc(Cl)cc1Cl)c1ccn[nH]1 (stereo not drawn)	0	0	0	0	0	0
O=[N+]([O-])c1cc2c(cc1/C=N/n1c(-c3ccccc3)n[nH]c1=S)OCO2	0	0	0	0	0	0
